Test results taken from PubChem BioAssay AID504905 (The Scripps Research Institute Molecular Screening Center, 2011).
The list shows a part of the results. A number with no mark means an inactive call. The source made the active and inactive calls. Cut-off read from the data, not from the text of the source: active = activation above about 17%; inactive = the rest.

target: 5-hydroxytryptamine receptor 5A (Homo sapiens) (UniProt P47898); assay: HTR5A agonists in cells, counter-screen for OPRM1-OPRD1 heterodimer agonist project, cell-based, luminescence (AID 504905); conditions: HTR5A agonist counterscreen, at 9.3 µM, active compounds read high;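 note: 0% = vehicle-treated cells and 100% = reference agonist response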
Sequence (P47898 whole entry, looked up): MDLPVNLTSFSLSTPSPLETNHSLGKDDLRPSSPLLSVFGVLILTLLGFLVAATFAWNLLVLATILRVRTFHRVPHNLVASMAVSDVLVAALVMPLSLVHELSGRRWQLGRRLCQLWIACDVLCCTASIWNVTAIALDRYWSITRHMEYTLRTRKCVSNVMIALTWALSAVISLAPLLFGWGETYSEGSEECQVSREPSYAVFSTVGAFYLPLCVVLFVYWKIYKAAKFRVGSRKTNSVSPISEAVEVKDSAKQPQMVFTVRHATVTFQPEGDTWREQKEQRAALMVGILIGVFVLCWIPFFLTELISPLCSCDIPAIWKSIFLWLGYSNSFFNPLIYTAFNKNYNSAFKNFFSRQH

| Structure (SMILES) | activation |
| --- | --- |
| CN(C)C(CNC(=O)c1cc2ccccc2o1)c1ccccc1 (stereo unspecified) | 46.9% (active) |
| N#C/C(=C(/O)COC(=O)COc1ccc(Cl)cc1)c1nc2ccccc2[nH]1 | 9.3% |
| Cc1cc(C)cc(C(=O)N(CCc2ccccc2)C2=CC3CCC(C2)N3C)c1 (stereo unspecified) | -1.9% |
| Cc1ccc(OCC(=O)Nc2ccc(NC(=O)c3cccs3)cc2)c(C)c1 | 8.16% |
| O=C(Nc1ccc(OC(F)(F)F)cc1)c1ccc2c(c1)no[n+]2[O-] | 1.96% |
| Cc1ccc(S(=O)(=O)N(CC(=O)Nc2cccnc2)c2ccc(Br)cc2)cc1 | 0.5% |
| CN(C)CCCN(C(=O)c1ccc(S(=O)(=O)N2CCCc3ccccc32)cc1)c1nc2ccc(F)cc2s1 | 7.49% |
| COc1cc(/C=N/NC(=O)Nc2ccccc2)ccc1OCCOc1ccccc1C | 10.4% |
| COCCCNc1nc2c(-c3cccc(C)c3)nnn2c2ccc(Cl)cc12 | 8.68% |
| CCOC(=O)c1c(C)[nH]c2c1-c1ccccc1C(=O)C2=O | 9.05% |
| COc1ccc(C2Nc3ccccc3C(=O)N2c2ccc(F)cc2)cc1Cn1nnc2ccccc21 (stereo unspecified) | 2.9% |
| CC(OC(=O)/C=C/c1ccccc1)C(=O)Nc1ccc(C(N)=O)cc1 (stereo unspecified) | 0.16% |
| CCOC(=O)C1(CC2CCCCO2)CCN(Cc2nc(-c3cccs3)oc2C)CC1 (stereo unspecified) | 3.31% |
| COc1ccccc1C(CNC(=O)c1ccc(C)c(S(=O)(=O)N2CCCCC2)c1)N(C)C (stereo unspecified) | 0.79% |
| CCC(C(=O)OCC(=O)Nc1ccc(C(=O)Nc2ccc(OC)cc2)cc1)c1ccccc1 (stereo unspecified) | 5.87% |
| CN(C)C(CNC(=O)Cc1ccc([N+](=O)[O-])cc1)c1ccccc1 (stereo unspecified) | 1.22% |
| CC(c1cccnc1)N(CCN(C)C)C(=O)Nc1ccc(Cl)c(Cl)c1 (stereo unspecified) | -6.75% |
| C=C(C)COc1ccc(-c2n[nH]c(C)c2-c2ccccc2)c(O)c1 | 5.34% |
| CCNS(=O)(=O)c1ccc(NC(=O)Nc2cccc(OC)c2)cc1 | 3.27% |
| COc1cccc(/C=N/Nc2cc(C)nc(-c3ccccc3O)n2)c1O | 0.01% |
| COc1ccc(C(CNCC(=O)Nc2ccccc2F)N(C)C)cc1 (stereo unspecified) | 5.09% |
